Hits are enriched below; roughly 1.3% of the tested compounds scored in any of these assays.
Keap1 Nrf2 FP = disrupts human Keap1 binding to Nrf2 peptide; Q14145; Keap1 Kelch-Nrf2 peptide fluorescence polarization, 1536-well; inhibition, % at 9.4 µM; hit rate 0.15% among 340,000; AID 504523; in the data active = inhibition above about 12%;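 note: human Keap1 Kelch domain with fluorescein labeled Nrf2 9mer peptide probe; 0% = neutral control wells and 100% = peptide positive control; higher means more block of Keap1 binding to Nrf2 peptide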
Target sequence (Q14145 whole entry, looked up, the tested form may be a part): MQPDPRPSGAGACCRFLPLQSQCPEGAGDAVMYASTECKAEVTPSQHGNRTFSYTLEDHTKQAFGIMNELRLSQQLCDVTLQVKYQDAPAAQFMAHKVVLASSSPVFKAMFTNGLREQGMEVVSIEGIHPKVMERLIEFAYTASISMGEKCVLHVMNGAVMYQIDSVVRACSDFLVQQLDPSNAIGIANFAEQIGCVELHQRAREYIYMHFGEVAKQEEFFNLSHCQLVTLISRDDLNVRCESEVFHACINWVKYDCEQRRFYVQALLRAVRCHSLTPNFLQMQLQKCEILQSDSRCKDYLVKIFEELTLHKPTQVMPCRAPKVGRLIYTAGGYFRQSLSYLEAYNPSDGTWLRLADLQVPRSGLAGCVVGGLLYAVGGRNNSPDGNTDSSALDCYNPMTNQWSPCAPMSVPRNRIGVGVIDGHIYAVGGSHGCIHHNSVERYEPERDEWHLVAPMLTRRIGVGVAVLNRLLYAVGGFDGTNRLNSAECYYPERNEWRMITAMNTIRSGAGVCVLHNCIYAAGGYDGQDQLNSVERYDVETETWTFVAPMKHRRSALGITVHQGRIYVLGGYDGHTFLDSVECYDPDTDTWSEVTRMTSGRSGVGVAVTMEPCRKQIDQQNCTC
LANA DNA inh = inhibitors of KSHV LANA C-terminal domain DNA binding. hit rate 0.078% among 340,000. MBP-C-LANA/FAM-LBS DNA binding, fluorescence polarization. inhibition, % at 9 µM;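 active = highest replicate inhibition at or above 60% at 9 µM, even if other replicates fall short; inactive = all replicates below 60% inhibition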;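 note: 0% = neutral control wells and 100% = 4 µM acridine orange control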
RTF Ca sens inh = cardiac RTF calcium desensitization; hit rate 0.12% among 340,000; P19429+P45379; AID 493244; inhibition, % at 7.15 µM; IANBD-labeled cardiac RTF, Ca2+ fluorescence;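 active = inhibition above the mean inhibition of all tested compounds plus 3 SD, cut at about 17% in these data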;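 note: assay run at fixed EC70 calcium of 1.6 mM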
CRFBP-R2 agonist = CRF-BP/CRF-R2 complex agonism. HEK293 CRF-R2/CRF-BP, calcium dye fluorescence (FLIPR); percent of saturating CRF peptide response. AID 588473. activation, % at 13.2 µM. hit rate 0.46% among 350,000;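 active = activation of at least 50%, plus an integration ratio under a set limit after plate pattern correction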;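 note: plate controls were neutral control wells without compound for no effect and CRF at EC100 for full effect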
CRFBP-R2 block = blocks CRF-induced signaling of the CRF-BP/CRF-R2 complex; HEK293 CRF-R2/CRF-BP, CRF-induced calcium fluorescence; inhibition, % at 11.8 µM; hit rate 0.59% among 350,000;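 active = inhibition of the ligand-induced calcium signal above about 50% at the single tested concentration, limit read from the data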
cardiac RTF act = increases calcium sensitivity of human cardiac regulated thin filaments; P19429+P45379; IANBD-labeled TnC RTF fluorescence at EC20 calcium; 0% EC20 calcium, 100% full calcium; activation, % at 7.2 µM; hit rate 0.24% among 340,000; AID 493008;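 active = activation above the mean over all tested compounds plus 3 SD, cut at about 30% in these data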;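 note: rise in fluorescence read as greater calcium sensitivity of cardiac thin filaments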
Keap1 Kelch bind = binds and thermally shifts human Keap1 Kelch domain; shares compounds with Keap1 Nrf2 FP; Keap1 Kelch thermal shift, delta Tm; stronger effect = higher value; max delta Tm, degrees C; hit rate 8% among 400; AID 651823; in the data active = max delta Tm above about 0.48 degrees C
Dye-only ctr = shifts Sypro Orange melt without protein, a false positive; shares compounds with Keap1 Nrf2 FP; Sypro Orange dye-only thermal melt, no protein, delta Tm; top dose 26 µM; delta Tm, degrees C (test concentration not listed); 140 tested, under 10 active; AID 651858;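 active = at highest dose tested, delta Tm positive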
* = called active by the depositor; i = inactive; / = no result given; + = active, no number.

SMILES | Keap1 Nrf2 FP | LANA DNA inh | RTF Ca sens inh | CRFBP-R2 agonist | CRFBP-R2 block | cardiac RTF act | Keap1 Kelch bind | others
O=C(c1nc2ccccc2s1)N1CCSCC1 | 1.8 | -0.1 | -10.4 | 0.7 | 5.4 | -0.1 | /
CCN1C(=O)c2cccc3c(N)ccc(c23)C1=O | 38.5* | 38.3 | i | 212.8 | -136.0 | + | -0.2
O=c1[nH]nc(N=Nc2c(O)[nH]c3ccc(F)cc23)c(=O)[nH]1 | -1.6 | 0.0 | -6.2 | -0.6 | -0.2 | -1.4 | /
Cc1cc(C)cc(N(CC(=O)O)S(=O)(=O)c2c(C)[nH]c(=O)[nH]c2=O)c1 | 4.8 | 0.3 | -6.5 | 1.6 | -8.5 | 0.4 | /
CCCCN1C(=O)/C(=C2/Sc3ccccc3N2C)S/C1=N\c1ncn[nH]1 | 41.2* | 21.4 | -3.9 | 8.6 | 21.3 | 6.0 | -0.07 | Dye-only ctr=-28.4
CCC(C(=O)NC1C(=O)N2C(C(=O)O)=C(CSc3nnc(C)s3)CSC12)c1ccccc1 (centres undefined) | 30.0* | 16.9 | -12.5 | 1.4 | 6.3 | 7.9 | -0.12 | Dye-only ctr=-26
COc1cc2c3nnc(-c4ccc(F)cc4)c-3cn(Cc3ccc(C)cc3)c2cc1OC | 13.2* | 4.4 | -54.1 | 0.1 | -7.2 | 41.3* | -0.06
Cc1nn(-c2ccccc2)c(Cl)c1C(=O)NCCCCNC(=O)c1c(C)nn(-c2ccccc2)c1Cl | 1.3 | -0.8 | -3.5 | -1.2 | 8.9 | -0.9 | /
Cc1ccc(O)c(C(=O)c2cnc3c(c2)c(C)nn3-c2ccccc2)c1 | 22.6* | 1.4 | -6.7 | 0.4 | -0.6 | -7.7 | -0.1 | Dye-only ctr=-27.9
COc1ccc(C(=O)C2CCCN(S(=O)(=O)c3cccnc3)C2)c(C)c1 (centres undefined) | -1.8 | -0.9 | -0.8 | -0.5 | -1.8 | -5.7 | /
CCn1nc(C)c(NC(=O)c2ccc(Cl)cc2)c1C | -2.3 | -0.7 | -3.1 | -0.2 | -11.5 | -0.9 | /
Cc1ccc(CS(=O)(=O)Cc2ccc(C(=O)NCc3cccnc3)o2)cc1 | -0.4 | 0.9 | -5.0 | 4.8 | 1.0 | 0.8 | /
Cc1nnsc1C(=O)N1CCN(c2ccc(F)cc2)CC1 | 13.9* | 11.2 | 5.3 | 0.7 | -10.9 | 2.2 | -0.15
CC1COc2ccccc2N1S(=O)(=O)c1ccc(Cl)cc1 (centres undefined) | -8.8 | 1.8 | -3.1 | 2.1 | -4.1 | 6.2 | /
Cc1cc(C)c(C)c(S(=O)(=O)Nc2cccc(S(=O)(=O)Nc3ccccc3C(=O)O)c2)c1C | 13.9* | 0.4 | 4.6 | 0.2 | -5.7 | -6.8 | 0.58*
CN1C(=O)NC(c2ccccc2[N+](=O)[O-])C2=C1CCCC2=O (centres undefined) | 28.8* | 46.4 | -64.5 | 12.2 | 1.2 | 37.8* | 0.01 | Dye-only ctr=-34.5
CCOc1ccc(OCCCC(=O)N(CC)CC(=O)Nc2c(F)cccc2F)cc1 | 35.8* | 22.8 | -11.8 | -1.6 | -3.5 | 1.1 | -0.15 | Dye-only ctr=-26.8
COc1ccccc1NC(=O)C(C)OC(=O)C1COc2ccccc2O1 (centres undefined) | 21.9* | 9.7 | -9.0 | -1.9 | 6.8 | 14.7 | -0.1
CC(=O)c1c2c3c(cccc3n(C)c1=O)C(=O)c1ccccc1-2 | / | / | / | 8.9 | -4.4 | / | /
c1ccc(-n2ncc3c(NCC4CCCO4)ncnc32)cc1 (centres undefined) | 12.1* | 6.3 | -10.7 | 1.7 | -1.7 | 1.7 | -0.19
CCCN1CNC(=S)N(c2cc(C)ccc2C)C1 | 12.9* | 1.5 | -8.4 | -1.9 | -5.7 | -2.1 | -0.1
O=C(NCc1cccc(F)c1)c1cccc2c1C(=O)c1ccc(N3CCCC3)cc1S2(=O)=O | 14.6* | 30.6 | -84.7 | 91.3* | -49.3 | 76.1* | -0.02
Cc1nonc1NC(=O)CSc1ccccn1 | 3.6 | 0.7 | -1.9 | -1.6 | 22.1 | -0.3 | /
CN(Cc1cccnc1)C(=O)CCCc1c[nH]c2ccccc12 | -5.5 | 0.4 | -0.9 | -3.1 | -0.3 | 0.7 | /
CCOC(=O)c1c(NC(=O)CN2CCN(S(=O)(=O)c3cc(Cl)ccc3Cl)CC2)sc(C(=O)N(C)C)c1C | 27.3* | 16.9 | -4.9 | 2.3 | 8.5 | 2.8 | -0.11
SMILES | Keap1 Nrf2 FP | LANA DNA inh | RTF Ca sens inh | CRFBP-R2 agonist | CRFBP-R2 block | cardiac RTF act | Keap1 Kelch bind | others
Cc1ccc(/C=C2/SC(=O)NC2=S)o1 | 24.5* | 31.3 | -28.4 | 35.6 | 35.2 | 24.5 | 0.73*
Cn1c(SCC(=O)c2cc(Cl)c(Cl)s2)nnc1-c1ccco1 | 31.9* | 18.5 | / | 0.8 | -8.6 | / | -0.2
O=C1c2ccccc2-c2onc3ccc(Oc4ccccc4)c1c23 | 56.3* | 10.5 | -56.1 | 17.5 | -66.4 | 31.1* | -0.07 | Dye-only ctr=-30.3
Cc1ccccc1N1C(=O)c2cccc3c(N(C)CCO)ccc(c23)C1=O | 13.8* | 57.4 | -152.6 | 158.9* | -152.5 | 178.7* | -0.02
CCOC(=O)N1CCN(Cc2ccccc2Cl)CC1 | 14.5* | -2.2 | -6.3 | -0.4 | -4.4 | 2.4 | -0.17
O=C(CSc1nc2ncc(Cl)cc2[nH]1)N1CCOCC1 | -4.8 | -1.1 | -5.5 | 2.2 | 2.1 | 2.9 | /
O=C(NCC1(N2CCCCC2)CCCCC1)c1ccc(NS(=O)(=O)c2ccccc2)cc1 | 0.2 | -1.9 | 6.0 | -0.2 | 10.7 | -3.3 | /
Cc1cc(C(=O)NNS(=O)(=O)c2ccc(F)cc2)nn1C(C)(C)C | 0.1 | 1.0 | 4.2 | -3.6 | 19.4 | -2.0 | /
C/C(=N\NC(=O)c1ccc([N+](=O)[O-])cc1)c1c(O)cc(C)oc1=O | -1.5 | -0.7 | -11.2 | -0.3 | 16.8 | 2.9 | /
CCc1ccc(N(CC(=O)Nc2ccccc2C(=O)N2CCCC2)S(C)(=O)=O)cc1 | -0.7 | 0.0 | -0.3 | 0.3 | 16.3 | -5.4 | /
CC(Oc1ccccc1)C(=O)Nc1nnc(S(=O)(=O)N2CCCCCC2)s1 (centres undefined) | 0.7 | -0.5 | -8.8 | 6.3 | -1.8 | 0.0 | /
COC(=O)c1ccncc1N | 0.6 | 0.7 | -20.2 | -1.0 | -7.9 | 2.9 | /
Cc1c(CCO)sc[n+]1CC(=O)OCCC12CC3CC(CC(C3)C1)C2 | 0.5 | -0.3 | -0.7 | -0.4 | 5.3 | 0.6 | /
CCOc1ccc(NC(=O)COC(=O)CCN2C(=O)C3CC=CCC3C2=O)cc1OCC (centres undefined) | 45.3* | 22.0 | -13.4 | 0.5 | 4.8 | 16.8 | 0.15
CN(C)c1ccc2cc(S(=O)(=O)O)cc(O)c2c1 | 12.0* | 54.0 | -3.1 | -2.5 | 9.8 | 6.5 | 1.32

High-throughput results as filed in PubChem.
